The nature of assay [1]: APR_HepG2_NuclearSize_72hr: Apredica 72-hour HepG2 Assay for Nuclear Size (AID 2282925). The settings on record: high-content imaging, actives raise or lower the signal. The method in brief: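 Nuclear size was read by high-content imaging of Hoechst 33342 stain after formaldehyde fixation. Compounds ran 72 h on HepG2 at 0.39 to 200 uM, with final DMSO 0.5% v/v. Curves fitted both directions relative to DMSO control.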

A short description of assay [2]: ATG_CRE_CIS: Attagene CIS-FACTORIAL HepG2 Assay for human cAMP Responsive Element (CRE) binding protein 3 (AID 2282926). As to conditions: HepG2 CRE cis-reporter, Attagene multiplexed mRNA; actives raise or lower the signal. A digest of the protocol: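 Liver-derived HepG2, transfected with a CRE-containing reporter panel, exposed 24 h; transcript levels sized and quantified by capillary electrophoresis of labelled amplicons; signal changes either way referenced to vehicle.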

In assay [3] the target is CCAAT/enhancer-binding protein beta (Homo sapiens) (UniProt P17676). In words: ATG_C_EBP_CIS: Attagene CIS-FACTORIAL HepG2 Assay for human CCAAT/Enhancer Binding Protein (C/EBP) beta (AID 2282927). As to conditions: HepG2 Attagene cis-factorial transcription factor reporter; actives raise or lower the signal. The method in brief: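 Endogenous C/EBPb-driven reporter transcripts measured in transfected human HepG2 cells at 24 h via RT-PCR and capillary electrophoresis of labelled fragments. Activity fitted in both directions relative to DMSO baseline.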

Assay [4] can be described thus: ATG_CMV_CIS: Attagene CIS-FACTORIAL HepG2 Assay for human CMV (Internal Marker) (AID 2282928).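 Further: endpoint acts as a background internal control marker rather than a target.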 The settings on record: HepG2 CMV promoter reporter, transcription factor profiling; actives raise or lower the signal. A digest of the protocol:
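24 h chemical treatment, HepG2 with transient multi-reporter transfection; RNA → oligo(dT) RT → PCR → 6-FAM extension → HpaI digest → CE fluorescence. Bidirectional fit, DMSO negative control.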

Assay [5] in a line: ATG_DR4_LXR_CIS: Attagene CIS-FACTORIAL HepG2 Assay for human Liver X Receptor (LXR), DR4 submotif (AID 2282929). As to conditions: HepG2 Attagene DR4 cis-reporter, mRNA transcription; actives raise or lower the signal. The method in brief:
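HepG2 cells were transiently transfected with multiple cis-regulated reporter units and dosed for 24 hours. The DR4 reporter mRNA was quantified by RT-PCR, 6-FAM labelling and capillary electrophoresis. Bidirectional fits used DMSO as baseline.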

Assay [6] concerns the target Aryl hydrocarbon receptor (Homo sapiens) (UniProt P35869). As to the kind of experiment: ATG_Ahr_CIS: Attagene CIS-FACTORIAL HepG2 Assay for human Aryl Hydrocarbon Receptor (Ahr) (AID 2282930). As to conditions: HepG2 AhR cis-factorial reporter transcription; actives raise or lower the signal. The method in brief:
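Reporter mRNA levels, quantified by RT-PCR and fluorescent capillary electrophoresis, reflect endogenous AhR transcriptional activity in HepG2 cells carrying transfected cis-promoter reporter constructs. Readout at 24 h post-dose; gain or loss fitted against DMSO baseline.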

Assay [7] is described as follows: ATG_AP_1_CIS: Attagene CIS-FACTORIAL HepG2 Assay for human Activator Protein 1 (AP-1) (AID 2282931). As to conditions: HepG2 Attagene cis-factorial AP-1 reporter mRNA; actives raise or lower the signal. The method in brief: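 HepG2 cells transiently transfected with cis-element-driven reporter transcription units, dosed for 24 hours. Reporter mRNA measured by RT-PCR, 6-FAM labelling, HpaI digestion and capillary electrophoresis. Bidirectional fitting against DMSO baseline.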

Assay [8] can be described thus: ATG_AP_2_CIS: Attagene CIS-FACTORIAL HepG2 Assay for human Activator Protein 2 (AP-2) (AID 2282932). As to conditions: HepG2 AP-2 cis-reporter, Attagene transcription factor profiling; actives raise or lower the signal. A digest of the protocol:
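Endogenous transcription factor activity is reported through transfected multiplex reporter constructs in HepG2, after 24 h of compound exposure. Transcripts were quantified by RT-PCR and capillary electrophoresis of fluorescent fragments. Bidirectional fit against DMSO.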

Assay [9] is described as follows: ATG_BRE_CIS: Attagene CIS-FACTORIAL HepG2 Assay for human Bone Morphogenetic Protein (BMP) Response Element (BRE) (AID 2282933). The settings on record: HepG2 BMP response element reporter, Attagene transcription factor profiling; actives raise or lower the signal. The method in brief: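 Endogenous transcription factor activity at a BMP response element was monitored in transfected HepG2 cells 24 h after dosing. Fluorescent RT-PCR products were resolved by capillary electrophoresis, and activity was fitted in both directions versus DMSO.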

In assay [10] the target is Transcription factor E2F1 (Homo sapiens) (UniProt Q01094). As to the kind of experiment: ATG_E2F_CIS: Attagene CIS-FACTORIAL HepG2 Assay for human E2F Transcription Factor 1 (AID 2282935). As to conditions: HepG2 Attagene cis-reporter, E2F reporter RNA transcripts; actives raise or lower the signal. A digest of the protocol: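 Gain or loss of reporter transcript, fitted against DMSO, reflects E2F1-driven transcription. Transiently transfected HepG2 dosed 24 h before RNA isolation. Quantified by fluorescent RT-PCR products separated by capillary electrophoresis.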

Assay [11] is described as follows: ATG_E_Box_CIS: Attagene CIS-FACTORIAL HepG2 Assay for human Enhancer Box (E-box) (AID 2282936). The settings on record: HepG2 E-box cis-reporter transcription, actives raise or lower the signal. The method in brief: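 E-box-driven reporter transcripts measured in transiently transfected HepG2 after 24 h exposure: RNA reverse-transcribed, PCR-amplified, fluorescently labelled, digested and resolved by capillary electrophoresis. Gain or loss relative to DMSO.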

Assay [12] can be described thus: ATG_M_61_CIS: Attagene CIS-FACTORIAL HepG2 Assay for M61 Transcription Factor (Internal Marker) (AID 2282937). As to conditions: HepG2 Attagene CIS-FACTORIAL M61 internal marker reporter; actives raise or lower the signal. The method in brief:
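HepG2 cells transiently transfected with multiplexed cis-promoter reporter units reporting endogenous transcription factor activity, measured 24 h after dosing. Reporter mRNA quantified by RT-PCR and capillary electrophoresis; bidirectional fit against DMSO baseline.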

Assay [13] can be described thus: ATG_EGR_CIS: Attagene CIS-FACTORIAL HepG2 Assay for human Early Growth Response 1 (EGR1) (AID 2282938). As to conditions: HepG2 Attagene CIS-FACTORIAL EGR reporter mRNA; actives raise or lower the signal. The method in brief: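 HepG2 cells transiently transfected with cis-element-driven multiplexed reporter units, dosed for 24 h. EGR1-element reporter mRNA quantified by RT-PCR, 6-FAM labelling, HpaI digestion and capillary electrophoresis; bidirectional fit versus DMSO.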

Assay [14] can be described thus: ATG_M_19_CIS: Attagene CIS-FACTORIAL HepG2 Assay for M19 Transcription Factor (Internal Marker) (AID 2282939). The settings on record: HepG2 Attagene CIS-FACTORIAL M19 internal marker reporter; actives raise or lower the signal. A digest of the protocol: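 Background-control endpoint from a multiplexed HepG2 reporter panel. Cells carrying cis-regulated reporter constructs are treated 24 h, then reporter transcripts are amplified, fluorescently labelled and sized by capillary electrophoresis. DMSO defines baseline.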

The nature of assay [15]: ATG_ERE_CIS: Attagene CIS-FACTORIAL HepG2 Assay for Estrogen Response Element (ERE) (AID 2282940). The settings on record: HepG2 ERE cis-reporter, Attagene RNA transcript; actives raise or lower the signal. The method in brief: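 Cells used were human hepatoma HepG2, transfected with multiple reporter transcription units under cis-regulatory promoters. Reporter mRNA, read 24 h post-dosing via fluorescent RT-PCR products on capillary electrophoresis, was fitted bidirectionally relative to DMSO.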

Assay [16] can be described thus: ATG_Ets_CIS: Attagene CIS-FACTORIAL HepG2 Assay for human Erythroblast Transformation Specific (ETS) (AID 2282941). The settings on record: HepG2 ETS cis-reporter transcription, actives raise or lower the signal. A digest of the protocol:
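Cis-regulated reporter mRNA induction in HepG2 (transient transfection), 24 h exposure, RT-PCR plus capillary electrophoresis detection; DMSO serves as negative control and baseline.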

The target of assay [17] is Hepatocyte nuclear factor 3-beta (Homo sapiens) (UniProt Q9Y261). In words: ATG_FoxA2_CIS: Attagene CIS-FACTORIAL HepG2 Assay for human Forkhead box A2 (FOXA2) (AID 2282942). As to conditions: HepG2 cis-reporter transcription factor activity, 24 h; actives raise or lower the signal. The method in brief: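 HepG2 transiently transfected with a multiplexed cis-promoter reporter library read endogenous FOXA2 activity. After 24 h compound exposure, reporter mRNA was quantified by RT-PCR, HpaI digestion and capillary electrophoresis. Bidirectional fit against DMSO.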

Assay [18] is described as follows: ATG_FoxO_CIS: Attagene CIS-FACTORIAL HepG2 Assay for human Forkhead box O (FoxO) (AID 2282943). As to conditions: HepG2 Attagene cis-reporter, FoxO element, mRNA; actives raise or lower the signal. A digest of the protocol: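 Endogenous transcription factor activity read from multiplexed cis-promoter reporter transcripts in transiently transfected HepG2, 24 h after dosing. Reporter RNA measured via RT-PCR plus capillary electrophoresis of FAM-labeled products; gain or loss relative to DMSO.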

Assay [19] in a line: ATG_GATA_CIS: Attagene CIS-FACTORIAL HepG2 Assay for human GATA Binding Protein (AID 2282944). The settings on record: HepG2 GATA cis-element reporter, Attagene multiplex mRNA; actives raise or lower the signal. The method in brief:
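Endogenous transcription factor activity was captured through cis-promoter-driven reporters in transfected HepG2 cells. After 24 h exposure, reporter transcripts were quantified by RT-PCR with fluorescent capillary electrophoresis, and responses fitted both directions against DMSO.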

The target in assay [20] is Retinoic acid receptor alpha (Homo sapiens) (UniProt P10276). As to the kind of experiment: ATG_DR5_RAR_CIS: Attagene CIS-FACTORIAL HepG2 Assay for human Retinoic Acid Receptor Alpha (RARE), DR5 submotif (AID 2282934). The settings on record: HepG2 Attagene cis-factorial RARE DR5 reporter, mRNA; actives raise or lower the signal. A digest of the protocol:
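Reporter transcripts from a DR5-regulated unit, measured via RT-PCR plus capillary electrophoresis, reflect endogenous RAR activity in transiently transfected human HepG2 liver cells. Exposure lasted 24 h; gain or loss of signal scored against DMSO.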

From PubChem BioAssay (EPA / NIEHS) come the findings set out here.

Active and inactive are the calls of the source. How the source made its calls: active means hit-call score of the fitted dose curve at least 0.9, where 1 is the maximum; inactive means score below 0.9.

Aryl hydrocarbon receptor (Homo sapiens), sequence (P35869 whole entry, looked up): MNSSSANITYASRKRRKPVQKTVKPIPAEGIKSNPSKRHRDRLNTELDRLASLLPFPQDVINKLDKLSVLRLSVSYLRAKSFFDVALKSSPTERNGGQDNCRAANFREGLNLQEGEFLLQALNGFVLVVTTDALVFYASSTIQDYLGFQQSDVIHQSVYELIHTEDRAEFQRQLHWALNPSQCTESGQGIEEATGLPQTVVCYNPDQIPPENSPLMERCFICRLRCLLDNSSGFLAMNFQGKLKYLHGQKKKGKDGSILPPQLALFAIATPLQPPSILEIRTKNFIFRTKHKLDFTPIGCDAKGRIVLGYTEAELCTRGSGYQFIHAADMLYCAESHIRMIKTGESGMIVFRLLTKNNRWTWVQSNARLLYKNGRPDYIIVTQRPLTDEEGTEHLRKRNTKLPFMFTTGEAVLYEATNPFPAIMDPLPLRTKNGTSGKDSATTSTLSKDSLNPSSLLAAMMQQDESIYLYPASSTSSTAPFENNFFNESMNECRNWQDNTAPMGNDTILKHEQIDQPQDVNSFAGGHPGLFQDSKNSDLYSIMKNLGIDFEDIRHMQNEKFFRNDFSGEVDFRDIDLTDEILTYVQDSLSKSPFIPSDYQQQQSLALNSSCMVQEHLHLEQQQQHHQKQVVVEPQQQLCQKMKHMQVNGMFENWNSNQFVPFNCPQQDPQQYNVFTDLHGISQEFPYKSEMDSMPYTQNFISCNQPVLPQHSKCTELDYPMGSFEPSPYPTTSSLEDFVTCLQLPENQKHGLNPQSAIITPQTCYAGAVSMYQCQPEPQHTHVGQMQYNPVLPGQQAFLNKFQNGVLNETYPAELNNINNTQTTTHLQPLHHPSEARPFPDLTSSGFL
Hepatocyte nuclear factor 3-beta (Homo sapiens), sequence (Q9Y261 whole entry, looked up): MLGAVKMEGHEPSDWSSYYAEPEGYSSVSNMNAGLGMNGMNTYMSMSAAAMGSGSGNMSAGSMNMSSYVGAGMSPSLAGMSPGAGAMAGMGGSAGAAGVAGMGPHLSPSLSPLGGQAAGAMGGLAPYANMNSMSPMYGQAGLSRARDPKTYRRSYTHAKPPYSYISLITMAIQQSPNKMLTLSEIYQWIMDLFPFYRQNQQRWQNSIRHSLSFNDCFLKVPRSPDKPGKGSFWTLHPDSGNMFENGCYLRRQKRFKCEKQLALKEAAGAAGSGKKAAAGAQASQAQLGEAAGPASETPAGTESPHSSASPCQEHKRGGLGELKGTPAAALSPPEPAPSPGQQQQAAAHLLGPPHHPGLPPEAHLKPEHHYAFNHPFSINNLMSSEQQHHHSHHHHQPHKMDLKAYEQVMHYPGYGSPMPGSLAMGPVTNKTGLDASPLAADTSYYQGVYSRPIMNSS
CCAAT/enhancer-binding protein beta (Homo sapiens), sequence (P17676 whole entry, looked up, the tested form may be a part): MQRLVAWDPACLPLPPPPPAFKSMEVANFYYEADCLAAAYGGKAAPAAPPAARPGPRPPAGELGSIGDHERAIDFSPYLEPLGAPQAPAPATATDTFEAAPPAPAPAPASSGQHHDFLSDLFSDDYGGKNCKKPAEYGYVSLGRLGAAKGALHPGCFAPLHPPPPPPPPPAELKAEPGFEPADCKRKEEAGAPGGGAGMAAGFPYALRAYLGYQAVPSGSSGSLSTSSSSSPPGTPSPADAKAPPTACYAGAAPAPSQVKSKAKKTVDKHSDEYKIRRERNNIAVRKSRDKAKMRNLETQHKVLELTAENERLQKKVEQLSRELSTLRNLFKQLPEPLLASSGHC
Transcription factor E2F1 (Homo sapiens), sequence (Q01094 whole entry, looked up): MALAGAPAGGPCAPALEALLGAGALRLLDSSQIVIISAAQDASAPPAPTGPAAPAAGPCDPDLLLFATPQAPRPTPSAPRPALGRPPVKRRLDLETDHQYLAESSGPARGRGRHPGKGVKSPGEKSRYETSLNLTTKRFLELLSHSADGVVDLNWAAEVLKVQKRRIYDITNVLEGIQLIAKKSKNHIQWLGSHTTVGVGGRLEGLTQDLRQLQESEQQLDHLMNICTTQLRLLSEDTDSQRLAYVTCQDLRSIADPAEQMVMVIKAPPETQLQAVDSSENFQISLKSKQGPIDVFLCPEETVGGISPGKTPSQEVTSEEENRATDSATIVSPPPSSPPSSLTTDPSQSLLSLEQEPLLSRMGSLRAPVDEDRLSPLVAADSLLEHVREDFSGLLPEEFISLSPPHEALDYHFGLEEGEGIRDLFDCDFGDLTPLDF
Retinoic acid receptor alpha (Homo sapiens), sequence (P10276 whole entry, looked up): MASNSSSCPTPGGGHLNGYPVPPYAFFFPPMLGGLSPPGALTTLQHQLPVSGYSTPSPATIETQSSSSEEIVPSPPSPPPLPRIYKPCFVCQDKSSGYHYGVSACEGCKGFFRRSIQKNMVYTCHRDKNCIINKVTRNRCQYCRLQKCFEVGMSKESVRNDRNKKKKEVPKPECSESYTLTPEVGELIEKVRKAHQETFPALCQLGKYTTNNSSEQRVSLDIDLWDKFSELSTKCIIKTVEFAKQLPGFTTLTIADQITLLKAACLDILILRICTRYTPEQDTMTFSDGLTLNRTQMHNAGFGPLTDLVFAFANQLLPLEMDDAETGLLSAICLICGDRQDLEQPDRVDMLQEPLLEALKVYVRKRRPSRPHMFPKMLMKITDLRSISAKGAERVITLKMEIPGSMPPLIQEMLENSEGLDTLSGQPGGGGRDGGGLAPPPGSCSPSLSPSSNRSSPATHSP

A word on the AC50: it is the midpoint of the concentration-response curve, whichever way the signal moves. Consider `O=c1[nH]cc(F)c(=O)[nH]1`, for which the result in assay [1], in assay [2], in assay [3], in [5], in [6] and in [8] was inactive. Further, the molecule was called inactive in assay [9], in [10], in assay [11], in assay [12], in [13] and in assay [14]. Further, the molecule was called inactive in assay [15], in [16], in assay [17], in assay [18] and in assay [19]. For the same molecule, the AC50 is 8.27 µM (active) in assay [4] and 12.9 µM (active) in assay [7].
On to `C1CCC(SSC2CCCCC2)CC1`, for which the call in assay [1], in assay [2], in assay [3], in [5], in assay [8] and in [9] was inactive. The molecule was called inactive in assay [10], in [11], in assay [12], in assay [13], in [14] and in assay [16]. Further, the outcome in [17], in assay [18] and in assay [19] was inactive. The AC50 was 65.6 µM (active) in [4], 66.3 µM (active) in [6], 125 µM (active) in [7] and 56.7 µM (active) in [15].
Take `COCCOC[C@H](CC1(C(=O)NC2CCC(C(=O)O)CC2)CCCC1)C(=O)Oc1ccc2c(c1)CCC2` (stereo partly specified): the outcome in [1], in assay [2], in assay [3], in assay [4], in assay [5] and in assay [6] was inactive. Further, the result in assay [7], in assay [8], in assay [9], in assay [10], in [11] and in assay [12] was inactive. Also, the molecule was called inactive in assay [13], in assay [14], in [15], in assay [16], in [17] and in assay [18]. In [19], the molecule was classed as inactive.
As for `C[C@]12C=CC(=O)C=C1CC[C@@H]1[C@@H]2C(=O)C[C@@]2(C)[C@H]1CC[C@]2(O)C(=O)CO`, the call in [1], in assay [2], in [4], in assay [5], in assay [6] and in assay [7] was inactive. In addition, the molecule was called inactive in assay [8], in [9], in assay [20], in assay [10], in assay [11] and in assay [12]. The result in assay [13], in assay [14], in assay [16], in assay [17], in assay [18] and in assay [19] was inactive. The AC50 in assay [15] was 6.76 µM (active).
